According to PubChem BioAssay (EPA / NIEHS):
The source holds several records for some structures; these can differ, active in one and inactive in another. The source made the active and inactive calls. Rule for the calls: active = hit-call score of the fitted dose curve at least 0.9, where 1 is the maximum; inactive = score below 0.9.

Experiment: ATG_M_32_CIS: Attagene CIS-FACTORIAL HepG2 Assay for M32 Transcription Factor (Internal Marker) (AID 2282949);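 note: background control marker of the multiplexed CIS panel rather than a real target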
Settings: HepG2 Attagene cis-factorial M32 reporter, mRNA; actives raise or lower the signal
Description: ATG_CIS is a cell-based, multiplexed-readout assay that uses HepG2, a human liver cell line, with measurements taken at 24 hours after chemical dosing in a 24-well plate.ATG_M_32_CIS is one of 52 assay component(s) measured or calculated from the ATG_CIS assay. It is designed to make measurements of mRNA induction, a form of inducible reporter, as detected with fluorescence intensity signals by Reverse transcription polymerase chain reaction (RT-PCR) and Capillary electrophoresis technology.Data from the assay component ATG_M_32_CIS was analyzed into 1 assay endpoint. This assay endpoint, ATG_M_32_CIS, was analyzed with bidirectional fitting relative to DMSO as the negative control and baseline of activity. Using a type of inducible reporter, measures of mRNA for gain or loss-of-signal activity can be used to understand the background control at the transcription factor-level as they relate to the gene . Furthermore, this assay endpoint can be referred to as a secondary readout, because this assay has produced multiple assay endpoints where this one serves a background control function. To generalize the intended target to other relatable targets, this assay endpoint is annotated to the background measurement intended target family, where the subfamily is internal marker.
Human liver HepG2 cells are transiently transfected with multiple reporter transcription units (MRTUs) in 6-well plates using FuGene 6 reagent (Roche; 3 ml FuGene/1 mg DNA). The MRTU constructs are regulated by a cis-regulating element (promoter). […] A major difference between the CIS and TRANS system is that in CIS activities of endogenous TFs are measured, whereas the TRANS assay evaluates changes in activities of exogenous, chimeric NR-Gal4 proteins. […] At the end of 24 hour incubation, total RNA was isolated using TriZol reagent (Invitrogen). The isolated RNA is then reverse-transcribed using oligo(dT) primer and Mo-MLV reverse transcriptase (Invitrogen) with DNAse I (Ambion) treatment for 30 min. The one-tenth of the produced cDNA was amplified by PCR using Taq DNA polymerase (Invitrogen) and two reporter sequence-specific primers. The PCR products were fluorescently labeled by primer extension with 6-arboxyfluorescein (6-FAM) 5'-labeled reporter sequence-specific primer (2 min at 95 C, 20 s at 68 C and 10 min at 72 C) and these products were digested with 5U of HpaI (New England Biolabs) for 2h at 37 C. The fragments were purified using Qiaquick PCR columns (Qiagen), analyzed on an ABI 3130xL genetic analyzer (Applied Biosystems) with peak positions identified by using a set of X-rhodamine (ROX)-labeled MapMarker1000 molecular weight standards (BioVentures). The raw capillary electrophoresis data was processed using Attagraph software (Attagene).

Compound	outcome	AC50
Cc1cc(C)c(O)c(C)c1	inactive	
CCCCC(CC)COC(=O)CCCCC(=O)OCC(CC)CCCC (stereo not given)	inactive	
O=C(O)Cc1cc(I)c(Oc2cc(I)c(O)c(I)c2)c(I)c1	inactive	108 µM (active)
NC(=O)N(O)[C@@H]1C=C[C@H](Oc2cccc(Oc3ccc(F)cc3)c2)C1	inactive	
CN1CCN(c2ccccc2/C=C2\SCCN(c3ccc(Cl)c(Cl)c3)C2=O)CC1	inactive	
CC(O)C(=O)O (stereo not given)	inactive	
CC#C[C@]1(O)CC[C@H]2[C@@H]3CCC4=CC(=O)CCC4=C3[C@@H](c3ccc(N(C)C)cc3)C[C@@]21C	inactive	
NCC(F)(F)C(F)(F)C(F)(F)C(F)(F)C(F)(F)C(F)(F)C(F)(F)F	inactive	
CCCCC[C@H](O)CC(=O)CCc1ccc(O)c(OC)c1	inactive	
O=C(/C=C/c1ccc(O)cc1)CC(=O)/C=C/c1ccc(O)cc1	inactive	
CCc1nn(C2CCCCC2)c2cc(C3(C#N)CCC(C(=O)O)CC3)ccc12 (stereo not given)	inactive	
OCCC(F)(F)C(F)(F)C(F)(F)C(F)(F)C(F)(F)C(F)(F)C(F)(F)C(F)(F)F	inactive	
COc1ccc([N+](=O)[O-])cc1N	inactive	
CCN(CC)CCNc1ccc(CNC=O)c2sc3ccc(OC)cc3c(=O)c12	inactive	
CC(=O)CC(C)(C)O	inactive	
CC(C)(C)c1ccc(O)c(C(C)(C)C)c1	inactive	
C[C@@H]1C[C@H]2[C@@H]3CCC4=CC(=O)C=C[C@]4(C)[C@@]3(F)[C@@H](O)C[C@]2(C)[C@@]1(O)C(=O)COP(=O)(O)O	inactive	
CCOC(=O)CC(O)(CC(=O)OCC)C(=O)OCC	inactive	
CCCOC(=O)c1ccc(O)cc1	inactive	
N#C[C@@H]1CC(F)(F)CN1C(=O)CNC1CC2CCC(C1)N2c1ncccn1 (stereo not given in full)	inactive	

Compound	outcome	AC50
FC(F)(I)C(F)(F)C(F)(F)C(F)(F)C(F)(F)C(F)(F)I	inactive	
COc1cc(CCC(=O)CC(=O)CCc2ccc(O)c(OC)c2)ccc1O	inactive	
CCCCC(CC)COC(=O)CCCCC(=O)OCc1ccccc1 (stereo not given)	inactive	
CC[C@H](c1ccc(O)cc1)[C@@H](CC)c1ccc(O)cc1	inactive	
CCCCCCC(=O)O	inactive	
C#C[C@]1(O)CC[C@H]2[C@@H]3CCC4=CC(=O)CC[C@@H]4[C@H]3CC[C@@]21C	inactive	
COCC(C)O (stereo not given)	inactive	
CC1=C(/C=C/C(C)=C/C=C/C(C)=C/C(=O)O)C(C)(C)CCC1	inactive	
O=C(OCCOCCOC(=O)c1ccccc1)c1ccccc1	inactive	
CN(C)C=O	inactive	
COC(=O)CCCCC(=O)OC	inactive	
CCCCCCCC(=O)O	inactive	
Cc1ccc(S(=O)(=O)O)c(C)c1	inactive	
CCCCCCCCC(=O)O	inactive	
CCCOc1sc(C(=O)N2CCC(c3cc(CN)ccc3F)CC2)c(C)c1Br	inactive	
Oc1cc2ccccc2c2ccccc12	inactive	
CCCCCCCCCCCCCCCS(=O)(=O)Oc1ccccc1	inactive	
CN1CCC[C@H]1c1cccnc1	inactive	
CCC(=C(c1ccc(O)cc1)c1ccc(OCCN(C)C)cc1)c1ccccc1	inactive	
